Compound activity: PubChem, National Center for Advancing Translational Sciences (NCATS)
TCR act: Activators of T cell receptors: qHTS campaign; primary human leukocytes, anti-CD3, IL-2 HTRF, 48 h; 330,000 tested, under 10 active; Potency, µM (titrated, usually from 9.22 µM), without a hit: at the top dose activation of IL-2 secretion, most hits filed as activators; AID 504894, 2011; further: % of control where 0% means no effect
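IL-2 produced over 48 hr by a-CD3 bead-stimulated primary human leukocytes exposed to compounds was detected with a homogeneous time-resolved FRET immunoassay, 665nm acceptor signal after 320nm excitation.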
IL-2 act: qHTS of IL-2 Activators | IL-2 activation reporter assay, cell-based qHTS; stimulated with anti-CD3/CD4/CD28 beads; in transgenic mouse T cells | activation, % (series mostly up to about 46 µM) | 360,000 compounds, 0.065% hits; in the data active means activation above about 50%; inconclusive means mostly about 30% to 49%; further: 0% is about no effect
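Quantitative HTS in unstimulated transgenic mouse T cells, with memory T cells as non-tolerant control and PMA/ionomycin as tolerance-bypass control. Compound pretreatment lasted 60 minutes before 18 h bead stimulation; EGFP/DsRed fluorescence read.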
Mito fusion act: qHTS Assay for Small Molecule Inhibitors of Mitochondrial Division or Activators of Mitochondrial Fusion | S. cerevisiae fusion-defective mutant growth rescue, CellTiterGlo 48 h | Potency, µM (highest dose often 46.1 µM), for the others: at the top dose growth rescue (activation), usual class: activators | 320,000 compounds, 0.23% hits | AID 485298, 2010; further: potency means the concentration at half of the fitted maximal effect; % of control where 0% means no effect; nearly all actives have a fitted effect of over 45% in size
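Yeast fusion mutant, YPEG (non-fermentable carbon), compound, 48 h at 37C non-permissive; CellTiterGlo added, 10 min RT, luminescence read. Rescued growth = division inhibition.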
Chronic BCR inh: qHTS Assay to Find Inhibitors of Chronic Active B-Cell Receptor Signaling; 340,000 compounds, 0.05% hits; Potency, µM (doses to about 46.1 µM), for inactives: at the top dose activity change, negative = inhibition, hits mostly inhibitors; ABC-DLBCL IkBa-CBG/CBR reporter, luminescence ratio, 4 h; active means well fitted inhibition curve with a large enough effect in the signal ratio, with a control signal flat, not every such curve was filed as active; inconclusive means small, poorly fitted or top-dose-only effect, or effect the other way, or a change in a side signal; the % refers to the signal ratio;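 further: potency means the concentration at half of the fitted maximal effect; plate controls were basal doxycycline-induced cells for no effect and cells given 10 µM MG132 for full effect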
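Compounds up to 46 uM were incubated four hours with TMD8 cells whose green CBG68 luciferase is fused to IkappaBalpha; red CBR luminescence normalised the signal, and concentration-effect curves were fitted to fusion, red and ratio data.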
BRCA1 expr act: qHTS Assay to Identify Small Molecule Activators of BRCA1 Expression. MCF7-BRCA1-FFLuc reporter, luminescence, 48 h; response scale: scaled: vehicle 0%, 10 µM genistein 100%. Potency, µM (series often up to 46.1 µM), for inactives: at the highest dose activation, usual class: activators. 380,000 compounds, 1.1% hits; further: potency means the concentration at half of the fitted maximal effect; nearly all actives have a fitted effect of over 80% in size
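Activators of BRCA1 expression were detected as increased firefly luciferase luminescence in engineered MCF7 cells after 48 h compound incubation. Signals were scaled to genistein 10 microM as full activation.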
PTHR1 agonist: qHTS for PTHR1 Agonists: Primary Screen | HEK293 GP2 PTHR1 cells, GloSensor cAMP luminescence, 1 h | Potency, µM (series often up to 115 µM), for inactives: at the highest dose activation, hits mostly activators | 410,000 compounds, 0.075% hits | AID 743266, 2014; further: potency means the concentration at half of the fitted maximal effect; nearly all actives have a fitted effect of over 55% in size
Target sequence (Q03431 whole entry, looked up): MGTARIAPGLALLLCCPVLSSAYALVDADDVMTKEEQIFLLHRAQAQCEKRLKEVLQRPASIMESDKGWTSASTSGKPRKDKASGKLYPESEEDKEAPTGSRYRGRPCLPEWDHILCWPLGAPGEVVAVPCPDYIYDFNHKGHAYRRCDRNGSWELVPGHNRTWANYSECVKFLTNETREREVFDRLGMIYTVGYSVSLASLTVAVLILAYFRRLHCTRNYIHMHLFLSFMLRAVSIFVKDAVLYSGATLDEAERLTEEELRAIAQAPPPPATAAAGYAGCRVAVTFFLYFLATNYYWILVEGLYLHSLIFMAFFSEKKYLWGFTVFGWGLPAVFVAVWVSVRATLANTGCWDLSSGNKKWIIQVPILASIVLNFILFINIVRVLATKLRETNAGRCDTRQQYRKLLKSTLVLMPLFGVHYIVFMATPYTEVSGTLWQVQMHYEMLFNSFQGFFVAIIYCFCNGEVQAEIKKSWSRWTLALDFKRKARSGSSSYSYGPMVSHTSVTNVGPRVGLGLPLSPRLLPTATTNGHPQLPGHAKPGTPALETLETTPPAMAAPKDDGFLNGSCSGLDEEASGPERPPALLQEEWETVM
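HEK-293-derived GP2 cells expressing PTHR1 and a GloSensor cAMP reporter, 3,000/well, plated overnight, given luciferin plus IBMX (each 0.5 mM as added) for 1 h at 37 °C, then compound for 1 h at 37 °C. Luminescence was read after 15 min at room temperature.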
Starred values were filed as active, the others as inactive; ! = not active in a repeat; [ ] = remark or other dose. Most compounds without a hit are left out; they make up all but 1.3% or so of the library. Unless noted, the call rests on the fitted dose curve; in most records, active means well fitted curve in the direction sought with a large enough effect; inconclusive means small, poorly fitted or top-dose-only effect, or another doubt; inactive means no such curve, though single readings can be large; an effect the other way counts as inactive or inconclusive.

For Cc1ccc(NC(=O)NCc2ccc3c(c2)CCN3C(=O)c2ccccc2)c(Cl)c1 the results were BRCA1 expr act -6% and PTHR1 agonist -50%.
For Clc1ccc(C(Cn2ccnc2)OCc2csc3c(Cl)cccc23)c(Cl)c1 (stereo unspecified) the results were TCR act -3%, IL-2 act -1, Mito fusion act 3.5µM*, Chronic BCR inh inconclusive, BRCA1 expr act -39% and PTHR1 agonist -40%.
For [O-]/[N+](=C/c1cccnc1)c1ccc(Br)cc1 the results were TCR act 1%, IL-2 act -3, Mito fusion act -1%, Chronic BCR inh inconclusive, BRCA1 expr act 11µM* and PTHR1 agonist -21%.
`c1ccc(CN2CCc3nc4ccccc4cc3C2)cc1` gave TCR act 1%, IL-2 act -1, Mito fusion act 14%, Chronic BCR inh inconclusive, BRCA1 expr act 10µM* and PTHR1 agonist -41%.
`COC(=O)C1=C(c2ccccc2OCc2ccccc2)C[C@@H]2CC[C@H]1N2C(=O)NCc1ccccc1` gave TCR act -7%, IL-2 act 0, Mito fusion act inconclusive, Chronic BCR inh inconclusive, BRCA1 expr act -13% and PTHR1 agonist -17%.
`CCCn1c(C)c(C(=O)c2ccc3ccccc3c2)c2ccccc21` gave Mito fusion act 13µM*.
`CC(C)=CCOc1c2occc2cc2ccc(=O)oc12` gave TCR act 1%, IL-2 act 2, Mito fusion act 16µM*!, Chronic BCR inh 6%, BRCA1 expr act -12% and PTHR1 agonist inactive.
`CC(C)c1ccc(NC(=O)Cn2c(=O)oc3ccccc32)cc1` gave TCR act -4%, IL-2 act 0, Mito fusion act -48%, Chronic BCR inh -8%, BRCA1 expr act 28% and PTHR1 agonist -27%.
For Cc1ccc(C)c(N2CCN(C(=O)CCS(=O)(=O)c3ccc4c(c3)oc(=O)n4C)CC2)c1 the results were TCR act -7%, IL-2 act -2, Mito fusion act 5%, Chronic BCR inh 6%, BRCA1 expr act -1% and PTHR1 agonist -33%.
`Cc1c(P(=S)(c2ccccc2)c2ccccc2)[n+]2ccccc2n1CCc1ccccc1` gave IL-2 act -1, BRCA1 expr act -15% and PTHR1 agonist -86%.
Screening Cc1cccc(OCCNc2ncccc2[N+](=O)[O-])c1 returned IL-2 act -2, BRCA1 expr act 11µM* and PTHR1 agonist -30%.
`CCc1ccc(-c2nc(CSCC(=O)N3CCN(c4ccc(F)cc4)CC3)c(C)o2)cc1` gave PTHR1 agonist -71%.
Screening Cc1ccc(NC(=O)OC(C)CNC(=O)Oc2cccc(C)c2)cc1 (stereo unspecified) returned TCR act 2%, IL-2 act 0, Mito fusion act 4%, Chronic BCR inh 4%, BRCA1 expr act 11µM* and PTHR1 agonist -27%.
CC1=CC(=C2C(=O)NC(=O)NC2=O)C=C(C(F)(F)F)N1C(C)C was read as TCR act 0%, IL-2 act -1, Mito fusion act 0%, Chronic BCR inh 2%, BRCA1 expr act 8% and PTHR1 agonist 28µM*.
`Cc1ccc(CN2CCSc3ccc(C(=O)N4CCC5(CC4)OCCO5)cc32)cc1` gave TCR act -7%, IL-2 act -3, Mito fusion act 32%, Chronic BCR inh inconclusive, BRCA1 expr act -17% and PTHR1 agonist -9%.
CC(=O)Nc1ccc2nc(NC(=O)c3ccc([N+](=O)[O-])o3)sc2c1 was read as TCR act 10%, IL-2 act -3, Mito fusion act 6%, Chronic BCR inh inconclusive, BRCA1 expr act -67% and PTHR1 agonist -31%.
